Here are results for 14 molecules from PubChem BioAssay.

The test system of experiment [1] is Plasmodium falciparum Sir2 (PF13_0152, Sir2A). As to the kind of experiment: Plasmodium falciparum Sir2A binding compounds – biochemical, small-molecule microarray, 635 nm fluorescence, primary screen (AID 1098).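 Also: score merges spot fluorescence intensity with its signal-to-noise ratio.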 To be noted: fluorescence 635 nm, higher = more signal.
Experiment [2] in a line: probe aDKK1 binding to arrayed compounds – biochemical, biotinylated probe, 635/667 nm fluorescence, primary screen (AID 1099).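 Also: score merges 667nm spot fluorescence with signal to noise across triplicate slides; reference of the scale not given here.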 To be noted: small-molecule microarray, higher = more signal.
Experiment [3] in a line: probe aCHRDL2 binding to arrayed compounds – biochemical, biotinylated probe, 635/667 nm fluorescence, primary screen (AID 1100). To be noted: small-molecule microarray, higher = more signal.
The nature of experiment [4]: change in splice reporter luminescence, either direction, cell-based, HEK293, spliceosome inhibition project, primary screen (AID 1101).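 Also: HEK293 cells carrying a splicing-competent luciferase reporter gene; test concentration not given here.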 Conditions: HEK293 splicing luciferase reporter, 24 h, higher = more signal, called active from +8 up or from −8 down.
Experiment [5] addresses Fibroblast growth factor 10 (Homo sapiens) (UniProt O15520). As to the kind of experiment: compounds binding fibroblast growth factor 10 – biochemical, small-molecule microarray, 635 nm fluorescence, primary screen (AID 1102). To be noted: FGF10 binding, fluorescence 635 nm, higher = more signal.
Experiment [6] has as its system glycogen synthase kinase-3 (GSK3A per assay name; protocol says GSK3B). As to the kind of experiment: compounds binding glycogen synthase kinase-3 – biochemical, small-molecule microarray, 635 nm fluorescence, GSK3A, primary screen (AID 1103). Also: the record names both GSK3A and GSK3B. Conditions: fluorescence 635 nm, higher = more signal.
The target in experiment [7] is Epidermal growth factor receptor (Homo sapiens) (UniProt P00533). As to the kind of experiment: compounds binding epidermal growth factor receptor – biochemical, small-molecule microarray, 635 nm fluorescence, primary screen (AID 1104).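 Also: score merges 667 nm emission intensity with spot signal to noise over triplicate slides.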 To be noted: EGFR binding, higher = more signal.
Epidermal growth factor receptor (Homo sapiens), sequence (P00533 whole entry, looked up): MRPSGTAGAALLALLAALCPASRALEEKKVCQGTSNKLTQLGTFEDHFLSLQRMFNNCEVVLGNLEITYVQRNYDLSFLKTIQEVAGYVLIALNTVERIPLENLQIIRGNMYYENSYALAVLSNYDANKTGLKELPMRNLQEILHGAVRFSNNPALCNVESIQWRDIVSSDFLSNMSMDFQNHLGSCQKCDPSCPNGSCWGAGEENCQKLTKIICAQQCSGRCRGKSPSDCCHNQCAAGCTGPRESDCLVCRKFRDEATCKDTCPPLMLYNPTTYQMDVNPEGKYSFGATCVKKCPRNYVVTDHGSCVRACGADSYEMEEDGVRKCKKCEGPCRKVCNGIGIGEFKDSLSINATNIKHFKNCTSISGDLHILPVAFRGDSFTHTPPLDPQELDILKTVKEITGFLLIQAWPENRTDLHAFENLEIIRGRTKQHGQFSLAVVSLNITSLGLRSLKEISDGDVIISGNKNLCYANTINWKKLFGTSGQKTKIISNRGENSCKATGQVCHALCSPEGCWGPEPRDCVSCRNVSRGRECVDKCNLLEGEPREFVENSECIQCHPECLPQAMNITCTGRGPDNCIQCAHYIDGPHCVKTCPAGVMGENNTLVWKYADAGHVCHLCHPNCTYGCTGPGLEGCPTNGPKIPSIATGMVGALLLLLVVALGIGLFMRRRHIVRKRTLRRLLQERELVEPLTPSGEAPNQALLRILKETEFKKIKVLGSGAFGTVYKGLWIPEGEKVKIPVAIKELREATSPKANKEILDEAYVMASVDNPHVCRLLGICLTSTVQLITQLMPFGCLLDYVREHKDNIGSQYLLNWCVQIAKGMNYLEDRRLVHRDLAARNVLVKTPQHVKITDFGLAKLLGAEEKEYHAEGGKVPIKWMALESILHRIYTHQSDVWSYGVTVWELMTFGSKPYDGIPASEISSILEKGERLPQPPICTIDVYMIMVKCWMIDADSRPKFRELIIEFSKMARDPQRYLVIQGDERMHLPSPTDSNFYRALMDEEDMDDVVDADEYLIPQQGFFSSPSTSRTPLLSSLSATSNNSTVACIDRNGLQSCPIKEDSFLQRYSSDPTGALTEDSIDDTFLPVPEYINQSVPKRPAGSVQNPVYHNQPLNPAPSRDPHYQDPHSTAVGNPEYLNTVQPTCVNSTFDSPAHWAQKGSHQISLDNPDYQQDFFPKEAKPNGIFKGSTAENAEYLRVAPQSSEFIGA
Experiment [8] addresses Follistatin-related protein 3 (Homo sapiens) (UniProt O95633). The experiment can be described thus: compounds binding follistatin-related protein 3 – biochemical, small-molecule microarray, 635 nm fluorescence, primary screen (AID 1105).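 Also: score merges emission near 667 nm and signal to noise per printed spot across three slides.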 To be noted: FSTL3 binding, higher = more signal.
Experiment [9] addresses Dickkopf-related protein 1 (Homo sapiens) (UniProt O94907). As to the kind of experiment: small molecules binding DKK1 protein – biochemical, small-molecule microarray, 635 nm fluorescence scan, primary screen (AID 1106).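 Also: score merges emission near 667 nm with signal to noise over three replicate slides.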 To be noted: higher = more signal.
Experiment [10] deals with Inhibin beta A chain (activin A). The experiment can be described thus: small molecules binding activin A – biochemical, small-molecule microarray, 635 nm fluorescence scan, primary screen (AID 1107).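 Also: mouse activin A protein probed at 4.33 µg/mL on printed slides; score merges bound-protein fluorescence near 667 nm with spot signal-to-noise.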 To be noted: INHBA, higher = more signal.

Each structure is given as a SMILES string. The source made the active and inactive calls.

Fibroblast growth factor 10 (Homo sapiens), sequence (O15520 whole entry, looked up): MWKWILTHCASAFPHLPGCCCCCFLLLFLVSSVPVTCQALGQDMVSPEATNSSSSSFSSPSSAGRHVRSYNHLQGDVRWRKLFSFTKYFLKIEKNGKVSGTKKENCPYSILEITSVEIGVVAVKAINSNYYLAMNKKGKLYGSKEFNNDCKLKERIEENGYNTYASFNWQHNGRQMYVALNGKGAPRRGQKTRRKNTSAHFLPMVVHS
Dickkopf-related protein 1 (Homo sapiens), sequence (O94907 whole entry, looked up): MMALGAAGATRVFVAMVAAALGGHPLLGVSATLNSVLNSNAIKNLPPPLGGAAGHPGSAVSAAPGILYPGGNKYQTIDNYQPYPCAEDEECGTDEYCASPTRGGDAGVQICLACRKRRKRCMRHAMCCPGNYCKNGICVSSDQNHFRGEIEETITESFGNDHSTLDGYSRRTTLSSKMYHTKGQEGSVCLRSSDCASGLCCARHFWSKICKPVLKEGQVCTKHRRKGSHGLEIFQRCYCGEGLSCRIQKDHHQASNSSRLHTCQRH
Follistatin-related protein 3 (Homo sapiens), sequence (O95633 whole entry, looked up): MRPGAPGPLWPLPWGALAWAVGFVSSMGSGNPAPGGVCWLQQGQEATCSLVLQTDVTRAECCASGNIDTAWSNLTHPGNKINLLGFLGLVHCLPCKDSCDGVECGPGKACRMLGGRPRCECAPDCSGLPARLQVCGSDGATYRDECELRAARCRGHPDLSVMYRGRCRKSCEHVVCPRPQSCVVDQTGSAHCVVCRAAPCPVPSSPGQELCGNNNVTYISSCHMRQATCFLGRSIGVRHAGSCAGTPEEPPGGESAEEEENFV

Regarding `CCC[C@@H]1C=C(C(=O)OCC)[C@H](c2ccccc2)N1S(=O)(=O)c1ccc(C)cc1`, the composite z-score in experiment [1] was found to be 0.58; in experiment [2], 0.852; in [3] it was 1.02; in experiment [5], 0.977; in [6] it was 1.32; in [7], 0.623. The results for the composite z-score in experiment [8], in [9] and in experiment [10] were 1.25, 0.117 and 0.789, respectively. For the same molecule, in experiment [4], the z-score is -0.141 (inactive).

For `C=CCC(OC(C)=O)[C@@H]1[C@@H](N(Cc2cccc3ccccc23)C(=O)c2cccc3ccccc23)c2cc(OCCCO)ccc2N1C(=O)Cc1ccc2ccccc2c1` (stereo not given in full), the composite z-score was -0.181 in experiment [1]; -0.177 in [2]; 0.551 in experiment [3]; -0.0715 in [5]; -0.0273 in experiment [6]; -0.117 in experiment [7]. Besides, the figures for the composite z-score in experiment [8], in experiment [9] and in experiment [10] were 0.246, -0.394 and 1.48, respectively. Also, the z-score in experiment [4] is 0.341 (inactive).

With `CC(C)=CCN(C(=O)C#Cc1ccccc1)[C@H](CO)c1ccccc1`, the composite z-score in experiment [1] was -0.117; in [2], -0.267; in experiment [3], -0.693; in [5], 0.341; in experiment [6], 0.506; in experiment [7] it was 0.512. Also, the composite z-score in experiment [8] is 0.604; in [9], 0.439; in [10], 0.661. Also, the z-score in experiment [4] is 7.56 (inactive).

For the molecule `CO[C@H]1O[C@H](CO)[C@@H](OC(=O)Nc2ccc3c(c2)OCO3)[C@@H]2OC(=O)[C@@H](Cc3ccccc3)C/C=C/C[C@H](Cc3ccccc3)C(=O)O[C@@H]12`, the composite z-score in [1] was 0.915; in experiment [2], 0.0902; in experiment [3] it was 0.259; in [5], 1.39; in [6] it was 0.708; in [7] it was 0.342. The composite z-score in experiment [8] was determined as 0.817; in experiment [9] it was 0.401; in experiment [10] it was 0.996. Further, the z-score in experiment [4] is 0.216 (inactive).

In the case of `COCCOC(=O)N1C(=O)[C@@]2(c3cc(C#CC4=CCCCC4)ccc31)[C@H](C(=O)N1CCN(c3ncccn3)CC1)[C@H]1C(=O)O[C@H](c3ccccc3)[C@H](c3ccccc3)N1[C@@H]2c1ccccc1OCCO`, the composite z-score in [1] was 0.419; in experiment [2], -0.082; in experiment [3], -0.296; in experiment [5], 1.3; in [6], 1.28; in experiment [7], 0.396. The composite z-score was 1.19 in experiment [8], 0.402 in experiment [9] and 0.451 in experiment [10]. Besides, in experiment [4], the z-score is -0.544 (inactive).

Turning to `COc1ccc([Si](C)(C)[C@@H]2[C@@H](CC(=O)N(CCO)Cc3ccccc3)O[C@]3(C(=O)N(Cc4ccc(N5CCC5=O)cc4)c4ccccc43)[C@H]2C)cc1`, the composite z-score in [1] was 1.41; in [2] it was -0.26; in experiment [3] it was 0.618; in experiment [5] it was 0.0525; in experiment [6], -0.808; in experiment [7] it was 0.359. In addition, the composite z-score in [8] came out at 0.953; in [9], 0.919; in [10], 0.0242. For the same molecule, in [4], the z-score is -1.9 (inactive).

Consider `CC1CC/C=C\[C@H]2OC34C=CCN(c5ccc(Cl)cc5)C(=O)[C@H]3N(CCCO)C(=O)[C@]4(C)C2C(=O)O1` (stereo not given in full), for which the composite z-score in experiment [1] is 0.312; in [2], -0.0782; in experiment [3], 0.717; in [5], -1.32; in experiment [6], -1.28; in experiment [7], -1.1. Moreover, the results for the composite z-score in experiment [8], in [9] and in experiment [10] were -0.949, -1.42 and 0.596, respectively. Also, in experiment [4], the z-score was 0.453 (inactive).

`COc1ccc([Si](C)(C)[C@H]2[C@H](CCn3cc([C@H](O)c4ccccc4)nn3)O[C@@]3(C(=O)N(C)c4c(Br)cc(C)cc43)[C@@H]2C)cc1`: the composite z-score was -0.34 in [1]; -0.189 in experiment [2]; 0.387 in experiment [3]; 0.574 in experiment [5]; 0.0322 in [6]; -0.597 in experiment [7]. Further, the composite z-score in experiment [8] was -0.499; in [9], 0.335; in experiment [10], 0.227. Also, in [4], the z-score is -0.923 (inactive).

In the case of `COC(=O)[C@@]1(CCS(=O)(=O)c2ccccc2)N=C(c2ccc(OCCCO)cc2)O[C@H]1c1ccccc1N=[N+]=[N-]`, the composite z-score stood at 1.52 in experiment [1]; 0.336 in [2]; 0.475 in experiment [3]; 0.419 in [5]; 1.29 in experiment [6]; 0.491 in experiment [7]. In addition, the results for the composite z-score in experiment [8], in experiment [9] and in [10] were 0.969, 0.425 and 0.865, respectively. Moreover, the z-score in experiment [4] is 0.177 (inactive).

Consider `CN1C=C(C(=O)OCCS(C)(=O)=O)C(C(=O)OCCS(C)(=O)=O)=CC(CCCO)=CC1c1ccc(CN2CCCC2)cc1` (stereo not given), for which the composite z-score in experiment [1] amounted to 0.867; in experiment [2], 0.633; in experiment [3], 0.539; in experiment [5], 1.27; in [6], 1.3; in [7], 0.566. The composite z-score in experiment [8] worked out at 1.32; in experiment [9], 0.602; in experiment [10], 0.969. Besides, in experiment [4], the z-score was -0.0863 (inactive).

Regarding `C=CCC(OC(C)=O)[C@@H]1[C@@H](N(Cc2ccc(-c3ccccc3)cc2)C(=O)c2ccc(C)cc2)c2cc(OCCCO)ccc2N1C(=O)c1ccc2ccccc2c1` (stereo not given in full), the composite z-score is -0.376 in experiment [1]; -0.165 in experiment [2]; -0.093 in experiment [3]; 0.265 in [5]; -0.549 in [6]; -0.0575 in experiment [7]. The composite z-score in [8] is 0.168; in experiment [9] it was -0.134; in experiment [10] it was 0.944. For the same molecule, in [4], the z-score is -1.36 (inactive).

On to `CCCCNC(=O)c1ccc(C#C[Si](C)(C)C)c(OC(C)=O)c1`, for which the composite z-score in experiment [1] is -0.0653; in experiment [2] it was -0.31; in experiment [3], -0.509; in experiment [5] it was 0.458; in experiment [6], 0.419; in [7] it was 0.315. Further, the composite z-score in experiment [8] was 0.384; in experiment [9], 0.374; in experiment [10], 0.58. Besides, the z-score in experiment [4] is -0.176 (inactive).

As to `NCCCC[C@@H]1NC(=O)[C@H]2C[C@@H](C(=O)NCc3ccc(F)cc3)[C@@H](c3cccc(OCCO)c3)N2C1=O`, the composite z-score in [1] was 1.43; in experiment [2] it was 0.0142; in experiment [3] it was -0.142; in [5], 1.32; in [6], 1.34; in experiment [7] it was 0.803. Moreover, the composite z-score is 1.47 in experiment [8], 1.6 in experiment [9] and 0.799 in experiment [10]. For the same molecule, in [4], the z-score is -0.436 (inactive).

Turning to `C/C=C/CN(C(=O)C#Cc1ccccc1)[C@H](CO[Si](C)(C)C(C)(C)C)c1ccccc1`, the composite z-score in experiment [1] is -0.435; in experiment [2], -0.65; in experiment [3], -0.169; in experiment [5], -1.27; in experiment [6], -0.0745; in [7], -1.37. For the same molecule, the composite z-score in experiment [8] is -1.44; in experiment [9], -0.72; in experiment [10] it was 1.19. In experiment [4], the z-score is -3.21 (inactive).
